The record followed here is PubChem BioAssay (NCI).

A short description of experiment [1]: NCI Yeast Anticancer Drug Screen. Data for the rad50 strain (AID 155).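 Further: 0% = growth of vehicle-only cultures of the same strain.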 The settings on record: S. cerevisiae rad50 strain growth inhibition, hits give high values. In a few lines: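 Genetically altered yeast (DNA repair pathway); compound treatment; growth inhibition vs vehicle ctrl.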
Experiment [2] can be described thus: NCI Yeast Anticancer Drug Screen. Data for the mec2-1 strain (AID 157). The settings on record: S. cerevisiae mec2-1 strain, hits give high values. In a few lines:
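Cells of the genetically defined mec2-1 yeast strain are incubated with test compound. Inhibition of growth is calculated against vehicle-treated controls.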

Experiment [3] is described as follows: NCI Yeast Anticancer Drug Screen. Data for the sgs1 mgt1 strain (AID 161).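 Further: 0% = growth of cultures given vehicle only.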 Particulars: S. cerevisiae sgs1 mgt1 strain, hits give high values. In a few lines:
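Inhibition of yeast growth, normalised to vehicle-treated controls, is reported for a strain bearing genetic alterations in DNA damage repair.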

Experiment [4] in a line: NCI Yeast Anticancer Drug Screen. Data for the cln2 rad14 strain (AID 165).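 Further: 0% = growth equal to vehicle treated cultures.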 The settings on record: S. cerevisiae cln2 rad14 strain, hits give high values. In outline:
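The screen exposed genetically defined yeast (cln2 rad14) to test compounds and scored growth inhibition relative to vehicle-treated controls.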

The nature of experiment [5]: NCI Yeast Anticancer Drug Screen. Data for the bub3 strain (AID 167). The settings on record: S. cerevisiae bub3 mutant strain, hits give high values. In outline: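 Yeast carrying a defined mutation is treated with each compound, and growth is compared with that of vehicle-exposed cells to give inhibition.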
The nature of experiment [6]: NCI Yeast Anticancer Drug Screen. Data for the mlh1 rad18 strain (AID 175). The settings on record: S. cerevisiae mlh1 rad18 strain growth inhibition, hits give high values. In outline:
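Compound-treated yeast growth, normalised to vehicle controls. Strain bears defined DNA repair mutations.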

Setting [7] is: at 5.0 µM (retest, dose inferred, filed as 0.5).
The mark [8] stands for this setting: at 50.0 µM (retest, dose inferred, filed as 5.0).

Structures are written as SMILES. Compounds without any hit were thinned out: in the full panel of roughly 79,000, 15% have a hit. Unmarked numbers belong to inactive results. The source made the active and inactive calls. No stated cut-off is given here; in the data, active means growth inhibition above about 70%; inactive means the rest.

With `O=C(c1ccccc1)c1cccc2ccccc12`, the growth inhibition in experiment [1] (setting [7]) is 5%; in experiment [1] (setting [8]), 29%; in experiment [1] (at 50.0 µM) it was 56.2%; in experiment [2] (setting [7]), -5%; in experiment [2] (setting [8]) it was -2%; in experiment [2] (at 50.0 µM), 43%. Also, the growth inhibition in experiment [3] (setting [7]) is -2%; in experiment [3] (setting [8]) it was 30%; in experiment [3] (at 50.0 µM), 52.2%; in experiment [4] (setting [7]), -2%; in experiment [4] (setting [8]), -24%; in experiment [4] (at 50.0 µM), -14.3%. The growth inhibition in experiment [5] (setting [7]) is 16%; in experiment [5] (setting [8]), 27%; in experiment [5] (at 50.0 µM), 49.7%; in experiment [6] (setting [7]), -1%; in experiment [6] (setting [8]), 14%; in experiment [6] (at 50.0 µM), 88.2% (active).
As to `Cc1ccccc1Nc1nc(-c2ccccc2)nc(N)c1N=O`, the growth inhibition was 9% in experiment [1] (setting [7]); 98% (active) in experiment [1] (setting [8]); 59.2% in experiment [1] (at 50.0 µM); 9% in experiment [2] (setting [7]); 98% (active) in experiment [2] (setting [8]); 43% in experiment [2] (at 50.0 µM). For the same molecule, the growth inhibition in experiment [3] (setting [7]) was 32%; in experiment [3] (setting [8]), 98% (active); in experiment [3] (at 50.0 µM), 72.8% (active); in experiment [4] (setting [7]), 13%; in experiment [4] (setting [8]), 97% (active); in experiment [4] (at 50.0 µM) it was 28.6%. Moreover, the growth inhibition in experiment [5] (setting [7]) was 4%; in experiment [5] (setting [8]) it was 97% (active); in experiment [5] (at 50.0 µM) it was 45%; in experiment [6] (setting [7]) it was 9%; in experiment [6] (setting [8]), 97% (active); in experiment [6] (at 50.0 µM), 59%.
For `Cc1ccc(N=Nc2c(-c3ccccc3)nn(C(=S)S)c2-c2ccccc2)cc1`, the growth inhibition in experiment [1] (setting [7]) was 8%; in experiment [1] (setting [8]), 48%; in experiment [1] (at 50.0 µM) it was 49.7%; in experiment [2] (setting [7]), 9%; in experiment [2] (setting [8]) it was 37%; in experiment [2] (at 50.0 µM) it was 38.5%. In addition, the growth inhibition is 12% in experiment [3] (setting [7]); 72% (active) in experiment [3] (setting [8]); 55.8% in experiment [3] (at 50.0 µM); 5% in experiment [4] (setting [7]); 39% in experiment [4] (setting [8]); 16.2% in experiment [4] (at 50.0 µM). Moreover, the growth inhibition in experiment [5] (setting [7]) is 36%; in experiment [5] (setting [8]), 84% (active); in experiment [5] (at 50.0 µM) it was 85.2% (active); in experiment [6] (setting [7]), 7%; in experiment [6] (setting [8]), 34%; in experiment [6] (at 50.0 µM), 61.8%.
Take `CCCC(=S)N1CCOCC1`: the growth inhibition in experiment [1] (setting [7]) is -1%; in experiment [1] (setting [8]), -2%; in experiment [1] (at 50.0 µM) it was -23.9%; in experiment [2] (setting [7]) it was -1%; in experiment [2] (setting [8]), 1%; in experiment [2] (at 50.0 µM), -4.05%. In addition, the growth inhibition in experiment [3] (setting [7]) was -1%; in experiment [3] (setting [8]), -1%; in experiment [3] (at 50.0 µM) it was -3.95%; in experiment [4] (setting [7]), -10%; in experiment [4] (setting [8]), -4%; in experiment [4] (at 50.0 µM) it was 33.2%. Moreover, the growth inhibition in experiment [5] (setting [7]) is -1%; in experiment [5] (setting [8]) it was -1%; in experiment [5] (at 50.0 µM) it was 12.4%; in experiment [6] (setting [7]) it was -2%; in experiment [6] (setting [8]) it was -3%; in experiment [6] (at 50.0 µM), 26.6%.
As to `Cc1cc(NCCCCCCCNc2cc(C)nc3cc(N)ccc23)c2ccc(N)cc2n1`, the growth inhibition in experiment [1] (setting [7]) is 4%; in experiment [1] (setting [8]), 85% (active); in experiment [1] (at 50.0 µM), 79.6% (active); in experiment [2] (setting [7]), -11%; in experiment [2] (setting [8]), 76% (active); in experiment [2] (at 50.0 µM), 85.5% (active). Further, the growth inhibition in experiment [3] (setting [7]) is 12%; in experiment [3] (setting [8]), 78% (active); in experiment [3] (at 50.0 µM) it was 86% (active); in experiment [4] (setting [7]), 12%; in experiment [4] (setting [8]), 45%; in experiment [4] (at 50.0 µM) it was 82% (active). Besides, the growth inhibition in experiment [5] (setting [7]) was -12%; in experiment [5] (setting [8]) it was 82% (active); in experiment [5] (at 50.0 µM), 87% (active); in experiment [6] (setting [7]), -3%; in experiment [6] (setting [8]), 83% (active); in experiment [6] (at 50.0 µM), 91.5% (active).
For `CCCC(=O)Oc1c(Br)cc(Br)cc1Br`, the growth inhibition in experiment [1] (setting [7]) is -1%; in experiment [1] (setting [8]), 17%; in experiment [1] (at 50.0 µM), 21.6%; in experiment [2] (setting [7]), -4%; in experiment [2] (setting [8]) it was 7%; in experiment [2] (at 50.0 µM), 21.3%. Also, the growth inhibition was -4% in experiment [3] (setting [7]); 7% in experiment [3] (setting [8]); 19.1% in experiment [3] (at 50.0 µM); -6% in experiment [4] (setting [7]); -19% in experiment [4] (setting [8]); 44.9% in experiment [4] (at 50.0 µM). For the same molecule, the growth inhibition is 1% in experiment [5] (setting [7]); 19% in experiment [5] (setting [8]); 45.5% in experiment [5] (at 50.0 µM); -1% in experiment [6] (setting [7]); 12% in experiment [6] (setting [8]); 20.6% in experiment [6] (at 50.0 µM).
